AmpC inh no detg – AmpC beta-lactamase inhibition without detergent; P00811; AmpC nitrocefin hydrolysis, absorbance 480 nm, 0.0001% Triton; Potency, µM (top dose mostly 57.1 µM), without a hit: at the highest dose activity change, negative = inhibition, hits mostly inhibitors; 0.52% of 330,000 active; AID 485341;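 note: plate controls were no compound for no effect and no enzyme for full effect; nearly all actives have a fitted effect of over 20% in size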
Target sequence (P00811 whole entry, looked up): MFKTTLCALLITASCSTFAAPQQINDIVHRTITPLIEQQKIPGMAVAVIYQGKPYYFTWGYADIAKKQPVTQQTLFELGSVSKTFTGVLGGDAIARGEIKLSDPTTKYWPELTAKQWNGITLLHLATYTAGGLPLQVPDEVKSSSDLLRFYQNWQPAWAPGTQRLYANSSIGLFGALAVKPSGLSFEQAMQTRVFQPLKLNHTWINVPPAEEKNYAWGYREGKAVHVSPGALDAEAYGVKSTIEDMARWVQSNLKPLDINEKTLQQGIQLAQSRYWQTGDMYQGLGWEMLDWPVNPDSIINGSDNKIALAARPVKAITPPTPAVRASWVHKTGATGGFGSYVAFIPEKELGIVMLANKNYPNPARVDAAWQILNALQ
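AmpC (5.3 nM in the dispensed reagent) in 20 mM phosphate pH 7.0 with 0.01% (detergent screen) or 0.0001% Triton X-100 was preincubated with compounds for 15 min at room temperature. Nitrocefin was then added from an 800 uM solution, and hydrolysis was followed at 480 nm.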
SARS PLP yeast – SARS-CoV PLP inhibition in yeast; S. cerevisiae expressing SARS-CoV PLpro, growth rescue; Potency, µM (highest dose often 32.9 µM), inactives show at the highest dose activity, positive = growth rescue, hits mostly activators; 0.19% of 330,000 active; calls by dose curve; note: 0% is about no effect; nearly all actives have a fitted effect of over 55% in size
AmpC detergent – inhibitors of E. coli AmpC beta-lactamase with detergent | P00811 | 0.041% of 370,000 active | AmpC hydrolysis of nitrocefin, absorbance 480 nm, 0.01% Triton | Potency, µM (doses to about 114 µM), for the others: at the highest dose activity change, negative = inhibition, actives largely listed as inhibitors;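 note: 0% = no-compound wells and -100% = no-enzyme wells; nearly all actives have a fitted effect of over 25% in size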
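AmpC (5.3 nM in the dispensed reagent) in 20 mM phosphate pH 7.0 with 0.01% (detergent screen) or 0.0001% Triton X-100 was preincubated with compounds for 15 min at room temperature. Nitrocefin was then added from an 800 uM solution, and hydrolysis was followed at 480 nm.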
Giardia FBPA inh-1 – blocks Giardia fructose-bisphosphate aldolase activity | Potency, µM (series often up to 59.6 µM), without a hit: top-dose activity, negative = inhibition, hits mostly inhibitors | A8B2U2 | 0.71% of 290,000 active | purified Giardia FBPA | AID 2451; note: % is set by controls: 0 for no effect and ±100 for the full control effect; nearly all actives have a fitted effect of over 55% in size
Target sequence (A8B2U2 whole entry, looked up): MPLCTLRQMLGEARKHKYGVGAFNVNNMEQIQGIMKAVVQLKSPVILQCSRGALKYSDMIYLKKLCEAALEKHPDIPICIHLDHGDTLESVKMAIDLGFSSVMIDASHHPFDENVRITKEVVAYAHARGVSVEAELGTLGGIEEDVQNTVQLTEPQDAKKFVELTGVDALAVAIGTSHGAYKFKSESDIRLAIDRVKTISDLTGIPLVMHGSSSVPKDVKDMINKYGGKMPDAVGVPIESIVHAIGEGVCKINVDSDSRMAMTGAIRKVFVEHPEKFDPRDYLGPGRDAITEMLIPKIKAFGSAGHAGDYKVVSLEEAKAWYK
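Giardia FBPA (40 nM reagent) was preincubated 10 min at RT with compound (up to 57.5 uM final), then substrate plus GAPDH/TPI/NAD/arsenate coupling system with diaphorase/resazurin was added; resorufin fluorescence (525/598 nm) was read after 20 min.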
Giardia growth – Giardia lamblia growth inhibition | 5% of 1,500 active | Giardia lamblia trophozoite growth inhibition | AID 2785 | shares compounds with Giardia FBPA inh-1 | Potency, µM (highest dose often 57.5 µM), for inactives: top-dose activity change, negative = inhibition, usual class: inhibitors;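 note: trophozoites exposed to compound for 48 h at 37 °C; % is set by controls: 0 for no effect and ±100 for the full control effect; nearly all actives have a fitted effect of over 70% in size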
Mammalian tox – counter-screen for Giardia aldolase inhibitors: mammalian cell toxicity | shares compounds with Giardia FBPA inh-1 | Potency, µM (top dose mostly 57.5 µM), inactives show at the highest dose viability change, negative = toxicity, most hits filed as inhibitors | mammalian cell viability counter-screen, qHTS | 4% of 1,500 active;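 note: Chinese hamster ovary cells used as mammalian cytotoxicity surrogate; viability measured as cellular ATP by luminescence; compound exposure lasted 48 h before reading; % is set by controls: 0 for no effect and ±100 for the full control effect; nearly all actives have a fitted effect of over 60% in size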
Giardia FBPA inh-2 – confirmation of Giardia fructose-bisphosphate aldolase inhibitors | Potency, µM (series often up to 57.5 µM), without a hit: at the top dose activity change, negative = inhibition, most hits filed as inhibitors | shares compounds with Giardia FBPA inh-1 | AID 2787 | purified Giardia aldolase enzyme activity, qHTS | 5% of 1,500 active; note: % is set by controls: 0 for no effect and ±100 for the full control effect; nearly all actives have a fitted effect of over 45% in size
Rabbit FBPA inh – blocks rabbit muscle aldolase in Giardia aldolase selectivity test. Potency, µM (series often up to 57.5 µM), for inactives: at the top dose activity, negative = inhibition, hits mostly inhibitors. shares compounds with Giardia FBPA inh-1. Rabbit muscle FBPA enzyme inhibition, selectivity counter-screen. 4% of 1,500 active; note: % is set by controls: 0 for no effect and ±100 for the full control effect; nearly all actives have a fitted effect of over 60% in size
GAPDH counter – GAPDH inhibition flagged for Giardia aldolase hits; 6% of 1,500 active; Potency, µM (highest dose often 57.5 µM), for the others: at the highest dose activity change, negative = inhibition, actives largely listed as inhibitors; shares compounds with Giardia FBPA inh-1; GAPDH coupling enzyme counterscreen, biochemical, qHTS; note: % is set by controls: 0 for no effect and ±100 for the full control effect; nearly all actives have a fitted effect of over 55% in size
The depositor's hits bear a star; ? = inconclusive; · = no result shown; [ ] = another dose, or the depositor's remark. A selection: hits, their analogues and other compounds. The true share with any hit is near 1.1%. Unless noted, calls come from the whole dose curve; as a rule, active = well fitted curve in the direction sought with a large enough effect; inconclusive = small, poorly fitted or top-dose-only effect, or another doubt; inactive = no such curve, though single readings can be large; an effect the other way counts as inactive or inconclusive. Potency is the fitted concentration of half-maximal effect.

SMILES | AmpC inh no detg | SARS PLP yeast | AmpC detergent | Giardia FBPA inh-1 | Giardia growth | Mammalian tox | Giardia FBPA inh-2 | Rabbit FBPA inh | GAPDH counter
O=C(CN1CCN(Cc2ccc3c(c2)OCO3)CC1)Nc1ccc2c(c1)OCO2 | -1% | 13% | -4% | 3% | · | · | · | · | ·
CN(c1ccccc1)S(=O)(=O)c1ccc(C(=O)Nc2nnc(C3=COCCO3)o2)cc1 | -44% | 12% | 3% | 11µM* | ? | 22% | 3% | 15% | -9%
CC1CN(S(=O)(=O)c2ccc(C(=O)Nc3nnc(-c4ccco4)o3)cc2)CC(C)O1 (configuration not stated) | -51% | 1% | 1% | 18µM* | -8% | 20% | 21% | 13% | 7%
Cc1c(CCO)c(=O)n2c([nH]c3ccccc32)c1C#N | -11% | 3% | -11% | 25µM* | 15% | -4% | -13% | -10% | -11%
Cc1c(N2C(=O)/C(=C3\C(=O)N(CC(=O)O)c4ccccc43)SC2=S)c(=O)n(-c2ccccc2)n1C | -18% | 1% | -5% | 10µM* | 29% | 21% | ? | -19% | ?
C(=N\Nc1nc2ccccc2[nH]1)/c1ccccn1 | -19% | 15% | ? | ? | · | · | · | · | ·
Cc1ccc(NC(=O)/C(C#N)=N/Nc2ccc(C(=O)O)cc2)c(C)c1 | -24% | -1% | 5% | -9% | · | · | · | · | ·
S=C(c1ccc(Br)cc1)N1CCN(Cc2ccccc2)CC1 | 2% | -1% | -16% | 14µM* | ? | -6% | ? | ? | ?
CCCCOc1c(Br)cc(CNCCCN2CCOCC2)cc1OC | 46% | -10% | -11% | 20µM* | ? | -9% | 3% | 3% | 8%
CN(C)c1ncnc2c1NC1=C(S2)C(=NCCCC(=O)O)CC(C)(C)C1 | 3% | -3% | -14% | ? | -3%[38.3 µM] | -19% | -17% | -12% | -23%
CCCOc1ccc(NC(=O)C(=O)NCCCn2ccnc2)cc1 | -5% | -3% | -13% | 0% | · | · | · | · | ·
O=C(Cl)COCc1ccccc1 | · | · | · | 0% | · | · | · | · | ·
C#CC(C)OC(=O)Nc1cccc(Cl)c1 (configuration not stated) | · | · | · | -12% | · | · | · | · | ·
Cc1ccc(C(=O)/C=C/c2c[nH]c3ccccc23)cc1 | -9% | -33% | -1% | -12% | · | · | · | · | ·
COc1c(O)ccc(/C=C(\C#N)c2nc3ccccc3[nH]2)c1[N+](=O)[O-] | 1% | -7% | -1% | ? | ? | -14% | -24% | -15% | -16%
O=c1oc2ccccc2c(O)c1Cc1cc(Cl)c2cccnc2c1O | -19% | 10% | 1% | 10µM* | ? | 6% | -6% | -18% | -13%
CCC(=O)NC(c1ccc(Cl)cc1Cl)c1ccc2cccnc2c1O (configuration not stated) | -17% | 1% | -11% | ? | · | · | · | · | ·
CCNC(=S)NS(=O)(=O)c1ccc(F)cc1 | -2% | -4% | -2% | ? | 4%[38.3 µM] | 3% | 4% | -1% | 2%
Cc1cc(C)c(NC(=S)N(CCc2ccncc2)C(C)C)c(C)c1 | 26% | -1% | -7% | 10µM* | -6%[38.3 µM] | -13% | 3% | 2% | -4%
Cc1cccc(NC(=S)Nc2cccc(C(F)(F)F)c2)n1 | -35% | 26% | -8% | 5% | · | · | · | · | ·
CC(=O)N1CCC(N(CCN2CCOCC2)C(=S)Nc2ccc(C)cc2)CC1 | 0% | 6% | -8% | 7.1µM* | -19%[38.3 µM] | -13% | 2% | 12% | 5%
CC(C)OC(=O)c1ccc(OC(=O)c2cccnc2)cc1 | 26% | -6% | 1% | 2% | · | · | · | · | ·
Cc1ccc(/C=C2\SC(=S)N(NS(=O)(=O)c3ccc(C)cc3)C2=O)cc1 | -32% | -2% | -14% | 25µM* | 24% | -8% | 16% | 8% | 17%
COc1cc(C(C)=O)ccc1OCC(O)CNCC1(N2CCCCC2)CCCCC1 (configuration not stated) | -15% | 2% | ? | -24% | · | · | · | · | ·
O=C(O)c1cccc(-c2ccc(/C=N/Nc3nn[nH]n3)o2)c1 | -42% | 4% | -1% | 16µM* | -12% | 5% | -1% | -11% | -1%
SMILES | AmpC inh no detg | SARS PLP yeast | AmpC detergent | Giardia FBPA inh-1 | Giardia growth | Mammalian tox | Giardia FBPA inh-2 | Rabbit FBPA inh | GAPDH counter
CCc1nn2c(-c3ccco3)ccnc2c1-c1ccc(F)cc1 | · | · | -4% | · | · | · | · | · | ·
COCC(=O)OC/C(O)=C(\C#N)c1nc2ccccc2[nH]1 | -10% | -1% | 6% | 16µM* | 10%[10.4 µM] | ? | -1% | -1% | 1%
NC(c1ccccc1)c1cccnc1 (configuration not stated) | -7% | 2% | -16% | 10µM* | 1% | 20% | 11% | 4% | 12%
COc1ccccc1C(=O)OC(C)CN1CCN(C)CC1 (configuration not stated) | -5% | -4% | 0% | 32µM* | -5%[10.4 µM] | 3% | 6% | 2% | -12%
O=C(CSc1n[nH]c(-c2cccnc2)n1)Nc1ccccc1[N+](=O)[O-] | -38% | 9% | -4% | 25µM* | ? | -7% | -6% | 2% | 5%
O.O.[Mn].[Mn].[Mn].[OH-].[OH-] | · | · | · | 0% | · | · | · | · | ·
Cc1cc(C)nc(NS(=O)(=O)c2ccc(NC(=S)NC(=O)C(C)(C)C)cc2)n1 | -33% | 4% | 1% | 1% | · | · | · | · | ·

Screens from PubChem.
